Laboratory results taken from PubChem BioAssay (NCI).
The panel holds about 83,000 compounds, 20% with a hit somewhere; the sample as a whole holds those more often.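 Negative percent growth values reflect cell death: -40 means 40% of the cells present at the start died, and -100 means all died.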 Active and inactive are the calls of the source. How the source made its calls: active means growth percent below 10; inactive means the rest.

What follows are compounds tested on MDA-MB-468 breast (assay: NCI-60 one-dose screen, 48 h (100 = growth as untreated, 0 = no growth, -100 = all killed)). Settings: 10 µM unless noted.

Row | SMILES | growth
1 | COc1cc(C(=O)Nc2cc3c(cc2Oc2cc(C)cc(C)c2)C(=O)N(C)[C@@H](CC(=O)N(C)O)C(=O)N3)c(Br)c(OC)c1OC | -41.6% (active)
2 | C=C(C)c1ccc(/C=N/NC(N)=S)cc1 | 70.6% (inactive)
3 | C=C(C)[C@@H]1CC[C@]2(C(=O)O)CC[C@]3(C)[C@H](CC[C@@H]4[C@@]5(C)C/C(=C/c6ccc(OC)cc6)C(=O)C(C)(C)[C@@H]5CC[C@]43C)[C@@H]12 | 0.722% (active)
4 | Cc1nc(-c2ccccc2)cc2c(O)c(C(=O)NN)[nH]c(=O)c12 | 116% (inactive)
5 | CN1CCN(c2ccc(Nc3nc(NCCCNS(=O)(=O)c4ccc(F)cc4)c4sccc4n3)cc2)CC1 | 25.9% (inactive)
6 | COc1ccc(C(=NN=C(N)N)c2ccc(OC)cc2)cc1 | -17.7% (active)
7 | CCCCCCCCCCCCCCCCCC1=NCCN1CCNC(C)=O | 114% (inactive)
8 | CCN(CC)CCCC(C)Nc1cc(-c2cccc(OC(F)(F)F)c2)nc2ccc(N3CCCC3)cc12 (stereo not given) | -56.3% (active)
9 | CC1CCC2(OC1)OC1CC3C4CC=C5CC(O)CCC5(C)C4CCC3(C)C1C2C (stereo not given) | 89.4% (inactive)
10 | Cc1c(-c2ccccc2)[nH]c2ccccc12 | 88.1% (inactive)
11 | C[C@]1(O)CC(=O)[C@]2(O)C3=C(C=C[C@]2(O)C1)C(=O)c1c(O)cccc1C3=O | -57.5% (active)
12 | CC1(C)OB(O)c2cc(-c3nc4ccc5[nH]ncc5c4c4c3CCCC4)ccc21 | 69.5% (inactive)
13 | NNC(=O)CCCCl | 96% (inactive)
14 | Cc1cc(C)c(S(=O)O)c(C)c1 | 106% (inactive)
15 | O=C(CSc1nc2ccccc2c(=O)n1-c1ccc(Cl)cc1)N/N=C/c1ccc(N2CCCCC2)cc1 | 79.5% (inactive)
16 | Cc1ccc(C2=NN(c3ccc(S(N)(=O)=O)cc3)C(c3cn(-c4ccccc4)nc3-c3ccccc3)C2)cc1 (stereo not given) | 112% (inactive)
17 | CCCCCCCCCCCCCCCCCC1=NCCN1C(=O)OCCO | -67.1% (active)
18 | COc1ccc2c(c1)C(=O)c1c-2c(OCCN(C)C)nc2cc(OC)ccc12 | 15.9% (inactive)
19 | Nc1n[nH]c2ccc([C@@H]3Nc4ccc5[nH]ncc5c4[C@H]4[C@H]5CCC(C5)[C@H]43)cc12 | 28.1% (inactive)
20 | Nc1cc(C(=O)O)cc(-n2c(O)c(C=C3N=c4ccccc4=N3)sc2=S)c1 | 105% (inactive)

Row | SMILES | growth
21 | c1cc2[nH]ncc2cc1-c1nc2ccc3[nH]ncc3c2c2c1CCCC2 | -3.32% (active)
22 | O=C(Nc1sc2c(c1C(=O)O)CCCC2)c1cccc(C(F)(F)F)c1 | 68.2% (inactive)
23 | CCOC(=O)c1cn2c3c(cccc3c1=O)C(=O)/C(=C/c1cccc(Cl)c1Cl)C2 | 106% (inactive)
24 | CC(=O)Nc1ccc(CC#N)cc1Br | 102% (inactive)
25 | COc1cc2c(cc1OC)-c1ccc3cc4c(cc3c1N(CCN(C)C)C2)OCO4 | -30.4% (active)
26 | COc1cc2c(=O)n(CCN)c3c4cc5c(cc4ccc3c2cc1OC)OCO5 | -31.7% (active)
27 | CCCc1cc2c(=O)c(C(=O)OC)c[nH]c2cc1N(CC)CC | 119% (inactive)
28 | COc1ccccc1Nc1nnc(-c2ccc(Cl)cc2)o1 | 14% (inactive)
29 | COc1ccc(-c2nn(Cc3ccccc3)c3c2-c2oncc2CC3)cc1OC | 99.9% (inactive)
30 | COc1cc(OC)c(C(=O)C(CN(C)C)CN(C)C)cc1OC | -73.3% (active)
31 | O=C(Nc1cccc(-c2ccc(N3CCOCC3)nn2)c1)Nc1cccc(C(F)(F)F)c1 | 29.1% (inactive)
32 | CC(=O)N=c1ccc2nc3c(cc(N)c4ccccc43)oc-2c1 | -44.5% (active)
33 | CC[C@@]1(O)C(=O)OCc2c1cc1n(c2=O)Cc2cc3c(CN(C)C)c(O)ccc3nc2-1 | -58.2% (active)
34 | Nc1cccc(-c2nc3sccn3c2-c2ccnc(NCCNS(=O)(=O)c3ccc(C(F)(F)F)cc3)n2)c1 | 51.4% (inactive)
35 | COc1ccc(N2CCN(c3ccc(NC4=C(Cl)C(=O)c5ncccc5C4=O)cc3)CC2)cc1 | -53.9% (active)
36 | CC1(c2ccccc2)NC(=O)NC1=O (stereo not given) | 105% (inactive)
37 | CN1CCN(C(=O)OCc2nc3c(N4CCOCC4)nc(-c4ccccc4)nc3n2C)CC1 | -59% (active)
38 | CC1(C)CC[C@]23CC[C@]4(C)[C@H](CC[C@@H]5[C@@]6(C)C/C(=C/c7cccnc7)C(=O)C(C)(C)[C@@H]6CC[C@]54C)[C@H]2[C@H]1OC3=O | 56.9% [100 µM] (inactive)
39 | CC(C)OCC(CCl)OC(=O)Nc1ccccc1 (stereo not given) | 112% (inactive)
40 | C=C1C(=O)O[C@H]2[C@H]1CC/C(COC(=O)NCc1cc(OC)c(OC)c(OC)c1)=C\CC[C@@]1(C)O[C@@H]21 | 35.4% (inactive)
